PubChem BioAssay (EPA / NIEHS)
Active and inactive are the calls of the source. The calls were made as follows: active = hit-call score of the fitted dose curve at least 0.9, where 1 is the maximum; inactive = score below 0.9.

What was measured:
[1] = ATG_E_Box_CIS: Attagene CIS-FACTORIAL HepG2 Assay for human Enhancer Box (E-box) (AID 2282936); conditions: HepG2 E-box cis-reporter transcription, actives raise or lower the signal
In short: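 Endogenous transcription factor activity was sensed in human HepG2 liver cells through transfected cis-promoter reporter units. After 24 h of dosing, total RNA was reverse-transcribed and reporter cDNA resolved by capillary electrophoresis.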

[2] = ATG_M_61_CIS: Attagene CIS-FACTORIAL HepG2 Assay for M61 Transcription Factor (Internal Marker) (AID 2282937); conditions: HepG2 Attagene CIS-FACTORIAL M61 internal marker reporter; actives raise or lower the signal
In short: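 Using transiently transfected HepG2 liver cells, reporter transcript levels were assessed 24 h post-dosing by RT-PCR and capillary electrophoresis. Changes in either direction were fitted relative to DMSO controls.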

[3] = ATG_EGR_CIS: Attagene CIS-FACTORIAL HepG2 Assay for human Early Growth Response 1 (EGR1) (AID 2282938); conditions: HepG2 Attagene CIS-FACTORIAL EGR reporter mRNA; actives raise or lower the signal
In short: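 Fluorescent capillary-electrophoresis signal of reporter cDNA fragments serves as read-out. HepG2 cells bear transiently transfected cis-promoter reporter units and are exposed 24 h; gain- or loss-of-signal is fitted against DMSO.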

[4] = ATG_M_19_CIS: Attagene CIS-FACTORIAL HepG2 Assay for M19 Transcription Factor (Internal Marker) (AID 2282939); conditions: HepG2 Attagene CIS-FACTORIAL M19 internal marker reporter; actives raise or lower the signal
In short: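 HepG2 cells transiently transfected with cis-regulated multiple reporter transcription units were dosed for 24 h; reporter mRNA was quantified by RT-PCR, 6-FAM primer-extension labelling, HpaI digestion and capillary electrophoresis, with bidirectional fitting against DMSO baseline.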

[5] = ATG_Ets_CIS: Attagene CIS-FACTORIAL HepG2 Assay for human Erythroblast Transformation Specific (ETS) (AID 2282941); conditions: HepG2 ETS cis-reporter transcription, actives raise or lower the signal
In short: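 Bidirectional fit versus DMSO of reporter mRNA signal, detected by RT-PCR and capillary electrophoresis in HepG2 cells transiently transfected with cis-element reporters and dosed 24 h.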

[6] = target: Hepatocyte nuclear factor 3-beta (Homo sapiens) (UniProt Q9Y261); assay: ATG_FoxA2_CIS: Attagene CIS-FACTORIAL HepG2 Assay for human Forkhead box A2 (FOXA2) (AID 2282942); conditions: HepG2 cis-reporter transcription factor activity, 24 h; actives raise or lower the signal
Hepatocyte nuclear factor 3-beta (Homo sapiens), sequence (Q9Y261 whole entry, looked up, the tested form may be a part): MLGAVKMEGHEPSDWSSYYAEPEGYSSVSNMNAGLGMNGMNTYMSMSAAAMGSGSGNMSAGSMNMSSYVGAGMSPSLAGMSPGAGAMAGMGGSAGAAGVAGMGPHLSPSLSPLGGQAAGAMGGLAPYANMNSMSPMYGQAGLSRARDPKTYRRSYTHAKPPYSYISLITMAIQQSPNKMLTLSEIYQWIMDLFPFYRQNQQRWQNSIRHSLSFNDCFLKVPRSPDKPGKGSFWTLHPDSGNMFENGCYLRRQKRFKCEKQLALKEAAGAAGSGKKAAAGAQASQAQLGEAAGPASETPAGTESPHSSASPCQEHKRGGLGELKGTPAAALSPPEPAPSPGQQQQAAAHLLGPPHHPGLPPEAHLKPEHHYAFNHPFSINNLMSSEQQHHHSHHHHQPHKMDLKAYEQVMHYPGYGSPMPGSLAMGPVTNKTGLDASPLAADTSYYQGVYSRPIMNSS
In short: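 Fluorescence signal of reporter cDNA fragments, separated by capillary electrophoresis, reflects endogenous transcription factor activity in transfected HepG2 after 24 h. Both increases and decreases fitted against DMSO.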

[7] = ATG_FoxO_CIS: Attagene CIS-FACTORIAL HepG2 Assay for human Forkhead box O (FoxO) (AID 2282943); conditions: HepG2 Attagene cis-reporter, FoxO element, mRNA; actives raise or lower the signal
In short: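 Values reflect reporter mRNA induction or loss in HepG2 cells 24 h post-dosing, fitted bidirectionally with DMSO as negative control and baseline. Detection used RT-PCR and fluorescence capillary electrophoresis.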

[8] = ATG_GATA_CIS: Attagene CIS-FACTORIAL HepG2 Assay for human GATA Binding Protein (AID 2282944); conditions: HepG2 GATA cis-element reporter, Attagene multiplex mRNA; actives raise or lower the signal
In short: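 HepG2 cells transiently transfected with multiplexed cis-element reporter units reflecting endogenous transcription factor activity; reporter mRNA measured after 24 h dosing by RT-PCR, 6-FAM labeling, HpaI digestion and capillary electrophoresis. Bidirectional fitting versus DMSO baseline.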

[9] = ATG_GLI_CIS: Attagene CIS-FACTORIAL HepG2 Assay for human Zinc Finger Protein GLI1 (AID 2282945); conditions: HepG2, Attagene cis-factorial reporter mRNA, GLI element; actives raise or lower the signal
In short: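 HepG2 cells transiently transfected with cis-promoter multiplexed reporter units report endogenous transcription factor activity. After 24 h chemical exposure, reporter mRNA was quantified by RT-PCR, 6-FAM labelling, HpaI digestion and capillary electrophoresis, with bidirectional fitting against DMSO.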

[10] = target: Bile acid receptor (Homo sapiens) (UniProt Q96RI1); assay: ATG_IR1_CIS: Attagene CIS-FACTORIAL HepG2 Assay for human Nuclear Receptor Subfamily 1 Group H Member 4 (NR1H4), IR1 submotif (AID 2282946); conditions: IR1 reporter transcription, actives raise or lower the signal
Bile acid receptor (Homo sapiens), sequence (Q96RI1 whole entry, looked up): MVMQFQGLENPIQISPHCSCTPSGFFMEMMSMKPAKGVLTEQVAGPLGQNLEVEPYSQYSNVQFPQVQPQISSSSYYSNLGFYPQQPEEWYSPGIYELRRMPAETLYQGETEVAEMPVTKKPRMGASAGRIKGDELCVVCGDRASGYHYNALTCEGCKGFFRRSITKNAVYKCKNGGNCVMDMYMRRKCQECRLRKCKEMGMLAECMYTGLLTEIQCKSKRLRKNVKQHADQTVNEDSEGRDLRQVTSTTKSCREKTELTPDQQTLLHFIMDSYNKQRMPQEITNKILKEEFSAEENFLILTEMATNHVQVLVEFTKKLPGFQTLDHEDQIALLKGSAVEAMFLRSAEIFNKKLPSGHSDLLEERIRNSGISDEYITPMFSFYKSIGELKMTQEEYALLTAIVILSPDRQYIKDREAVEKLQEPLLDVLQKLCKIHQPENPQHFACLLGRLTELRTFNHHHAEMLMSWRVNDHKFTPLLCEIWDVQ
In short: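 Readout: reporter transcript levels by RT-PCR with fluorescent capillary electrophoresis, from HepG2 cells transiently transfected with multiplexed cis-regulated reporters and dosed 24 h. Gain- or loss-of-signal fitted versus DMSO negative control.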

[11] = ATG_GRE_CIS: Attagene CIS-FACTORIAL HepG2 Assay for human Glucocorticoid Response Elements (GRE) (AID 2282947); conditions: HepG2 GRE cis-reporter, Attagene multiplex mRNA; actives raise or lower the signal
In short: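 Cells (HepG2) bearing transfected cis-promoter reporter transcription units were treated with chemical for 24 hours. Reporter mRNA was measured via RT-PCR with capillary electrophoresis, and activity was fitted in both directions relative to DMSO.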

[12] = ATG_ISRE_CIS: Attagene CIS-FACTORIAL HepG2 Assay for human Interferon Regulatory Factor 1 (IRF1) binding to an Interferon-Stimulated Response Element (ISRE) (AID 2282948); conditions: HepG2 ISRE cis-reporter (Attagene), mRNA transcription readout; actives raise or lower the signal
In short: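 Uses HepG2 liver cells transfected with cis-regulated reporters and measures mRNA 24 h post-dosing through RT-PCR, primer-extension labelling and capillary electrophoresis, with DMSO as negative control.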

[13] = ATG_M_32_CIS: Attagene CIS-FACTORIAL HepG2 Assay for M32 Transcription Factor (Internal Marker) (AID 2282949); conditions: HepG2 Attagene cis-factorial M32 reporter, mRNA; actives raise or lower the signal;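 also: background control marker of the multiplexed CIS panel rather than a real target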
In short: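 HepG2 transfectants (cis-regulated reporter transcription units) dosed 24 h. Reporter mRNA by RT-PCR plus CE, analysed as gain or loss relative to DMSO.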

[14] = ATG_M_06_CIS: Attagene CIS-FACTORIAL HepG2 Assay for M06 Transcription Factor (Internal Marker) (AID 2282950); conditions: HepG2 Attagene CIS-FACTORIAL M06 internal marker reporter; actives raise or lower the signal
In short: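 HepG2 cells transiently transfected with cis-regulated multiple reporter transcription units were exposed to chemical for 24 h; reporter mRNA was quantified by RT-PCR, 6-FAM primer labelling, HpaI digestion and capillary electrophoresis, fitted bidirectionally against DMSO.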

[15] = target: Hepatocyte nuclear factor 6 (Homo sapiens) (UniProt Q9UBC0); assay: ATG_HNF6_CIS: Attagene CIS-FACTORIAL HepG2 Assay for human Hepatocyte Nuclear Factor 6 (HNF6) (AID 2282952); conditions: HepG2 Attagene cis-factorial HNF6 reporter transcription; actives raise or lower the signal
Hepatocyte nuclear factor 6 (Homo sapiens), sequence (Q9UBC0 whole entry, looked up, the tested form may be a part): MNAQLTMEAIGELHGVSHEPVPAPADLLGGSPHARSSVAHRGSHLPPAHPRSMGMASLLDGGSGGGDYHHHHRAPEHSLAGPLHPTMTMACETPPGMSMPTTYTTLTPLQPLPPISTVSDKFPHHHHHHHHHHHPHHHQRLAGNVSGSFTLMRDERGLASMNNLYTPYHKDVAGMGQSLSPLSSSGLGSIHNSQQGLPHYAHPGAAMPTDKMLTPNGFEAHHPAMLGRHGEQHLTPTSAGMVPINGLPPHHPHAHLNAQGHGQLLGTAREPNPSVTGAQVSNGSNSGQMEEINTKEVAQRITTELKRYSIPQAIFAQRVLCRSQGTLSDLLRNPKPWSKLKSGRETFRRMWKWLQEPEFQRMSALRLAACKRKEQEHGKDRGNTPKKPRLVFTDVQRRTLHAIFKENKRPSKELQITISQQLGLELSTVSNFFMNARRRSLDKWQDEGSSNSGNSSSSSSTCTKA
In short: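 Using cis-element reporters in HepG2 liver cells, the assay tracks endogenous factor-driven transcription 24 h post-dosing. Signal comes from 6-FAM-labelled, HpaI-digested RT-PCR fragments, with gain or loss scored against DMSO.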

[16] = target: Heat shock factor protein 1 (Homo sapiens) (UniProt Q00613); assay: ATG_HSE_CIS: Attagene CIS-FACTORIAL HepG2 Assay for human Heat Shock Transcription Factor 1 (HSE) (AID 2282953); conditions: HepG2 HSE cis-reporter, Attagene RNA transcription; actives raise or lower the signal
Heat shock factor protein 1 (Homo sapiens), sequence (Q00613 whole entry, looked up): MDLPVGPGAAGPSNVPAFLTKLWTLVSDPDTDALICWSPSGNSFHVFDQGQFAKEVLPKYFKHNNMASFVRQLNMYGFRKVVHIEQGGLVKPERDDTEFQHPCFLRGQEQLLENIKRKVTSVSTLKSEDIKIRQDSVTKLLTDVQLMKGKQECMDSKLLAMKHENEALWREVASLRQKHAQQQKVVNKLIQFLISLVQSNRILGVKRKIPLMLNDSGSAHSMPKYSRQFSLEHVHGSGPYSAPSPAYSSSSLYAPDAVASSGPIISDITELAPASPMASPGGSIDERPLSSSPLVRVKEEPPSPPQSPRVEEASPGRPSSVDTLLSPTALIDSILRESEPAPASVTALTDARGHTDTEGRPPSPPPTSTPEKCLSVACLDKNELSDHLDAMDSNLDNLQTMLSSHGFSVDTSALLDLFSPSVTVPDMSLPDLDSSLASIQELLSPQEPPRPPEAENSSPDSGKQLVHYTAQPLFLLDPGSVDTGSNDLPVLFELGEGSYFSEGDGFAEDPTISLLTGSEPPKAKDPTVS
In short: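 HepG2 cells transiently transfected with multiple reporter transcription units under cis-regulatory promoter control, measuring endogenous transcription factor activity. After 24 h chemical exposure, reporter mRNA quantified by RT-PCR, fluorescent labelling, HpaI digestion and capillary electrophoresis; bidirectional fit versus DMSO.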

[17] = ATG_MRE_CIS: Attagene CIS-FACTORIAL HepG2 Assay for human Metal Responsive Element (MRE) (AID 2282954); conditions: HepG2 MRE cis-reporter transcription, Attagene multiplex; actives raise or lower the signal
In short: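 Cells were transfected with cis-promoter reporter transcription units, then dosed for 24 h. RNA was reverse-transcribed, amplified, fluorescently labelled and resolved by capillary electrophoresis, and activity was fitted in both directions relative to DMSO.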

[18] = ATG_PBREM_CIS: Attagene CIS-FACTORIAL HepG2 Assay for human Phenobarbital-responsive Enhancer Module (PBREM) (AID 2282955); conditions: HepG2 PBREM cis-reporter, Attagene multiplexed transcription; actives raise or lower the signal
In short: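 Readout: reporter mRNA, fluorescent RT-PCR fragments separated by capillary electrophoresis. System: HepG2 transiently transfected with cis-regulated reporter units. Exposure: 24 h. Analysis: bidirectional, DMSO baseline.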

[19] = target: Hypoxia-inducible factor 1-alpha (Homo sapiens) (UniProt Q16665); assay: ATG_HIF1a_CIS: Attagene CIS-FACTORIAL HepG2 Assay for human Hypoxia Inducible Factor 1 (HIF1A) (AID 2282951); conditions: HepG2 Attagene cis-factorial HIF1a reporter transcription; actives raise or lower the signal
Hypoxia-inducible factor 1-alpha (Homo sapiens), sequence (Q16665 whole entry, looked up): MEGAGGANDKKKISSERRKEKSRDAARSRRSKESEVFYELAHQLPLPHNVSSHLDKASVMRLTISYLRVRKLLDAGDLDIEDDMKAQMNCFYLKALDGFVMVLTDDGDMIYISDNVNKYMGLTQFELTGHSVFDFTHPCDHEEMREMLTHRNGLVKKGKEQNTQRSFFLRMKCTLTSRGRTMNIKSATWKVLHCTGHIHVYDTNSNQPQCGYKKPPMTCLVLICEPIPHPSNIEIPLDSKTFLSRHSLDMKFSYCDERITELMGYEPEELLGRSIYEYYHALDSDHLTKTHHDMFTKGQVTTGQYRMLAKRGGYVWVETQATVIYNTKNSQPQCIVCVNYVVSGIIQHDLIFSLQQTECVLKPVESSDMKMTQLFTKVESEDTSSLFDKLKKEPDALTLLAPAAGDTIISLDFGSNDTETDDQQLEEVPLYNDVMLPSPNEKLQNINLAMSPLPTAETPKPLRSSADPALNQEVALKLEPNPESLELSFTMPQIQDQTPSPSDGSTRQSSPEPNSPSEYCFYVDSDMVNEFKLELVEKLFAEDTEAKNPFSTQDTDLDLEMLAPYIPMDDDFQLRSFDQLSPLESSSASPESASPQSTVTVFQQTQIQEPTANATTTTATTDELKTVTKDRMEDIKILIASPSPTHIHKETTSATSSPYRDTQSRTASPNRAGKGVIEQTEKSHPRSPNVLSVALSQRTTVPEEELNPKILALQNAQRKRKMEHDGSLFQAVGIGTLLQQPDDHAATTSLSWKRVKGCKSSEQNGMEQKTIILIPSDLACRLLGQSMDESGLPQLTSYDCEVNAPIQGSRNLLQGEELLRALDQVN
In short: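 Endogenous-TF cis reporter readout, human HepG2 cells, 24 h incubation; mRNA detected via RT-PCR and capillary electrophoresis fluorescence; DMSO-normalised bidirectional fitting.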

Measured: AC50

COC(C)(C)CCCC(C)CC=O (centres undefined)
inactive: [1] | [2] | [3] | [4] | [5] | [6] | [7] | [8] | [9] | [10] | [11] | [12] | [13] | [14] | [15] | [16] | [17] | [18]

FC(F)(F)COCC(F)(F)F
inactive: [1] | [2] | [3] | [4] | [5] | [6] | [7] | [8] | [9] | [10] | [11] | [12] | [13] | [14] | [19] | [16] | [17] | [18]

Cc1ccc(N)c(S(=O)(=O)O)c1
inactive: [1] | [2] | [3] | [4] | [5] | [6] | [7] | [8] | [9] | [10] | [11] | [13] | [14] | [19] | [15] | [16] | [17]

CCC(Cl)C(Cl)C(Cl)CC(Cl)C(Cl)C(C)Cl (centres undefined)
active: [1] 83.9 µM | [10] 10.5 µM | [17] 74 µM
inactive: [2] | [3] | [4] | [5] | [6] | [7] | [8] | [9] | [11] | [12] | [13] | [14] | [19] | [16]

CN(C)CCOc1ccc(/C(=C(/CCCl)c2ccccc2)c2ccccc2)cc1
inactive: [1] | [2] | [3] | [4] | [5] | [6] | [7] | [8] | [9] | [10] | [11] | [12] | [13] | [14] | [19] | [15] | [16] | [18]

CCCC(C)=O
inactive: [1] | [2] | [3] | [4] | [5] | [6] | [7] | [8] | [9] | [10] | [11] | [12] | [13] | [14] | [19] | [15] | [17] | [18]

COC(=O)c1ccc([N+](=O)[O-])cc1
inactive: [1] | [2] | [3] | [4] | [5] | [6] | [7] | [8] | [9] | [10] | [11] | [12] | [13] | [14] | [15] | [16] | [17] | [18]

C=CC(=O)OCCCC
inactive: [1] | [2] | [3] | [4] | [5] | [6] | [7] | [8] | [9] | [10] | [11] | [13] | [14] | [19] | [15] | [16] | [17] | [18]

CC(C)=CCCC(C)CCOC=O (centres undefined)
inactive: [1] | [2] | [3] | [4] | [5] | [6] | [7] | [8] | [9] | [10] | [11] | [12] | [13] | [19] | [15] | [16] | [17] | [18]

NCC1CCCC(CN)C1 (centres undefined)
inactive: [1] | [2] | [3] | [4] | [5] | [6] | [7] | [8] | [9] | [10] | [11] | [13] | [14] | [19] | [15] | [16] | [18]

C1CCOC1
inactive: [1] | [2] | [3] | [4] | [5] | [6] | [7] | [8] | [9] | [10] | [11] | [12] | [13] | [19] | [16] | [17] | [18]

COC(C)(C)CC(C)=O
inactive: [1] | [2] | [3] | [4] | [5] | [6] | [7] | [8] | [9] | [10] | [11] | [12] | [13] | [19] | [15] | [16] | [17] | [18]

CC1(C)C2=CCCC(C)(C)[C@]23CC[C@H]1C3
inactive: [1] | [2] | [3] | [4] | [5] | [6] | [7] | [8] | [9] | [10] | [11] | [12] | [13] | [14] | [15] | [16] | [18]
active: [17] 100 µM

CCc1ncc(C)[nH]1
inactive: [1] | [2] | [3] | [4] | [5] | [6] | [7] | [8] | [9] | [10] | [11] | [13] | [14] | [19] | [15] | [16] | [17] | [18]

O=CCc1ccccc1
inactive: [1] | [2] | [3] | [4] | [5] | [6] | [7] | [8] | [9] | [10] | [11] | [12] | [13] | [14] | [19] | [15] | [16] | [18]

CCCCCCCCCC(C)C=O (centres undefined)
inactive: [1] | [2] | [3] | [4] | [5] | [6] | [7] | [8] | [9] | [10] | [11] | [12] | [13] | [14] | [19] | [15] | [17] | [18]
